Potency, max response and outcome data for 17 compounds are collected here from PubChem BioAssay (NCATS).

The structures appear in SMILES notation. Values joined by “and” are separate entries in the source; they are usually repeats but may differ in a detail not shown here. Equal entries are not always repeated. Inconclusive results are not listed. The source holds several records for some structures; these can differ, active in one and inactive in another. Values without a mark were called inactive. Active and inactive are the calls of the source. The call rests on the fitted dose curve; in most records, active means well fitted inhibition curve with a large enough effect; inconclusive means small, poorly fitted or top-dose-only effect; inactive means flat fitted curve, though single readings scatter.

The subject of one experiment is PC26. Kind of experiment: qHTS profiling for inhibitors of Plasmodium falciparum proliferation (AID 504749). The conditions noted are these: P. falciparum in erythrocytes, SYBR Green DNA, 72 h; series mostly up to 28.7 µM. An outline of the steps:
(§1)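 Quantitative HTS: compounds pinned into medium, infected erythrocytes added (0.3% parasitemia, 2.5% hematocrit), 72 h culture at 37 C under 5% CO2. Saponin/Triton lysis with SYBR Green I, overnight RT, then fluorescence read.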

A further experiment deals with PC49. The description is as above. The conditions noted are these: P. falciparum in erythrocytes, SYBR Green DNA, 72 h; series mostly up to 28.7 µM. A digest of the protocol:
as §1

In the next experiment the test system is SC27B. Described as above. The conditions noted are these: P. falciparum in erythrocytes, SYBR Green DNA, 72 h; series mostly up to 28.7 µM. A digest of the protocol:
as §1

The subject of the next experiment is TAB109. Described as above. The conditions noted are these: P. falciparum in erythrocytes, SYBR Green DNA, 72 h; series mostly up to 28.7 µM. An outline of the steps:
as §1

The test system of another experiment is TAB113. Described as above. The note with it: P. falciparum in erythrocytes, SYBR Green DNA, 72 h; series mostly up to 28.7 µM. An outline of the steps:
as §1

A further experiment has as its system TAB165. Described as above. The conditions noted are these: P. falciparum in erythrocytes, SYBR Green DNA, 72 h; series mostly up to 28.7 µM. A digest of the protocol:
as §1

The subject of a further experiment is W2. The experiment is described as above. The conditions noted are these: P. falciparum in erythrocytes, SYBR Green DNA, 72 h; series mostly up to 28.7 µM. An outline of the steps:
as §1

Another experiment has as its system CRL-7250. Briefly: Cytotoxic Profiling of Annotated Libraries Using Quantitative High-Throughput Screening (AID 1296008). On max response: on the % scale 0 is the no-effect control and ±100 the full control effect. The note with it: Five cell lines viability, CellTiter-Glo ATP luminescence, 48-72 h; max response: hits give low values. A digest of the protocol:
(§2)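 Compounds were pin-transferred onto cells and incubated 48 or 72 hr at 37 degree Celsius, 95% humidity. CellTiter-Glo was added, plates sat 10 min at room temperature, then ATP-coupled luminescence was imaged as the viability read-out.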
For orientation: Cellular ATP, detected with luciferase, serves as a proxy for viable cell number.

In a further experiment the test system is HEK293. The experiment is described as above. The note with it: Five cell lines viability, CellTiter-Glo ATP luminescence, 48-72 h; max response: hits give low values. An outline of the steps: as §2
For another experiment, the system named is HaCat. The description is as above. The conditions noted are these: Five cell lines viability, CellTiter-Glo ATP luminescence, 48-72 h; max response: hits give low values. A digest of the protocol: as §2
Further: nearly all actives have a fitted effect of over 60% in size.
Potency means the concentration at half of the fitted maximal effect.

As to `N[C@@H](Cc1cc(I)c(Oc2cc(I)c(O)c(I)c2)c(I)c1)C(=O)O`, the Potency entry in the experiment with PC26, with PC49, in the experiment on SC27B, with TAB109, with TAB113 and in the experiment with TAB165 was “inactive” throughout. Also, the Potency entry in the experiment on W2 was “inactive”. In addition, the max response in the experiment on CRL-7250 is 0.853% and -3.78% and 2.29%; with HEK293, 0.988% and -21.3% and 2.79%; in the experiment on HaCat it was -2.11%. Also, the result in the experiment with HaCat was inactive.

As for `O=C(O)c1cccnc1Nc1cccc(C(F)(F)F)c1`, the Potency result with PC26, in the experiment with PC49, in the experiment with SC27B, in the experiment on TAB109, with TAB113 and in the experiment with TAB165 was “inactive” throughout. For the same compound, the Potency entry with W2 is “inactive”. Besides, the max response is -6.42% and -10.2% with CRL-7250; -4.95% in the experiment with HEK293; 1.64% in the experiment on HaCat. Also, the result in the experiment with HaCat was inactive.

On to `N=C(N=C(N)N)N1CCOCC1`, for which the Potency result in the experiment with PC26, in the experiment with PC49, in the experiment with SC27B, in the experiment on TAB109, in the experiment with TAB113 and in the experiment with W2 was “inactive” throughout. The max response was -16.7% and 0.819% with CRL-7250; -13.7% and 0.579% in the experiment with HEK293. Further, in the experiment with HaCat, the call was inactive.

Regarding `O=c1oc2cc(O)ccc2s1`, the Potency entry with PC26, in the experiment on PC49, in the experiment on SC27B, in the experiment with TAB109, in the experiment on TAB113 and with TAB165 was “inactive” each time. Moreover, the max response was 4.4% in the experiment with CRL-7250 and -4.04% in the experiment on HEK293. Also, the compound was classed as inactive in the experiment on HaCat.

Consider `Nc1cc(C(Cl)=C(Cl)Cl)c(S(N)(=O)=O)cc1S(N)(=O)=O`, for which the Potency result with PC26, in the experiment on PC49, in the experiment with SC27B, in the experiment on TAB109, with TAB113 and with TAB165 was “inactive” in each case. In addition, the Potency result in the experiment with W2 is “inactive”. Further, the max response in the experiment with CRL-7250 is -8.91%; in the experiment on HaCat, 2.98% and -14%. The call in the experiment on HEK293 was inactive.

Turning to `Cc1cc(=O)c2c(O)c3c(O)cc(=O)c4c3c3c(cc(O)c1c23)C(C)(C)C=4O`, the Potency with PC49 was 7940 nM (active); in the experiment with SC27B it was 1580 nM (active); in the experiment on TAB109, 2240 nM (active); in the experiment with TAB113 it was 1580 nM (active); in the experiment on TAB165, 1780 nM (active); in the experiment with W2, 1350 nM (active). The Potency was 3.66 µM (active) and 13.2 µM (active) with CRL-7250; 2.59 µM (active) and 3.72 µM (active) with HEK293; 1300 nM (active) with HaCat. Further, the compound was called inactive with HaCat.

`c1ccc2[nH]c(-c3cscn3)nc2c1`: the Potency result in the experiment on PC49, with SC27B, with TAB109, in the experiment on TAB113, in the experiment on TAB165 and with W2 was “inactive” each time. The max response is -2.24% and 4.16% with CRL-7250; -22.6% and -4.05% in the experiment with HEK293; -3.12% in the experiment with HaCat. Besides, in the experiment with HaCat, the call was inactive.

`C[Se]CCC(N)C(=O)O` (stereo unspecified): the Potency result in the experiment on PC26, in the experiment with PC49, with SC27B, with TAB109, with TAB113 and in the experiment on TAB165 was “inactive” in each case. Further, the max response in the experiment on CRL-7250 was -3.1%; with HEK293 it was -11.1%; in the experiment on HaCat, -19.1%.

With `CC1Cc2ccccc2N1NC(=O)c1ccc(Cl)c(S(N)(=O)=O)c1` (stereo unspecified), the max response was -6.14% and 4.23% in the experiment with CRL-7250; 0.791% and 0.879% in the experiment with HEK293; -11.1% in the experiment on HaCat. For the same compound, the call in the experiment on HaCat was inactive.

Regarding `CCOc1cc(CC(=O)N[C@@H](CC(C)C)c2ccccc2N2CCCCC2)ccc1C(=O)O`, the Potency result in the experiment on PC26, in the experiment with PC49, in the experiment on SC27B, in the experiment on TAB109, with TAB113 and in the experiment with TAB165 was “inactive” in each case. For the same compound, the Potency entry in the experiment on W2 is “inactive”. Also, the call in the experiment on CRL-7250, in the experiment with HEK293 and in the experiment on HaCat was inactive.

For `CC(C)c1ccc2oc3nc(N)c(C(=O)O)cc3c(=O)c2c1`, the Potency result in the experiment with PC26, in the experiment with PC49, in the experiment on TAB109 and in the experiment on TAB165 was “inactive” throughout. Also, the result in the experiment with CRL-7250 and in the experiment with HaCat was inactive. The max response is 4.19% and -0.504% in the experiment with HEK293; -17.6% in the experiment with HaCat.

As for `CNC[C@@H](O)[C@@H](O)[C@H](O)[C@H](O)CO`, the Potency entry with PC26, in the experiment on PC49, in the experiment on SC27B, in the experiment on TAB109, with TAB113 and with TAB165 was “inactive” in each case. The Potency entry with W2 was “inactive”. Also, the compound was called inactive with CRL-7250, with HEK293 and with HaCat.

On to `O=P(O)(O)C(O)(Cn1ccnc1)P(=O)(O)O`, for which the Potency result in the experiment with PC26, in the experiment with PC49, in the experiment on SC27B, with TAB109, with TAB113 and with TAB165 was “inactive” throughout. Moreover, the Potency entry in the experiment on W2 was “inactive”. In addition, the result with CRL-7250 and in the experiment on HaCat was inactive. Also, in the experiment on HEK293, the max response was -11%.

Consider `Cc1ccc(Nc2nccc(N(C)c3ccc4c(C)n(C)nc4c3)n2)cc1S(N)(=O)=O`, for which the Potency with CRL-7250 is 6.51 µM (active); in the experiment on HEK293, 11.8 µM (active). Further, in the experiment with HaCat, the max response was -13.5% and -50.9%. The outcome with HaCat was inactive.

Consider `CC(S)C(=O)NCC(=O)O` (stereo unspecified), for which the Potency entry with PC26, in the experiment with PC49, in the experiment with SC27B, in the experiment with TAB109, in the experiment with TAB113 and in the experiment with TAB165 was “inactive” throughout. Besides, in the experiment on W2, the Potency result is “inactive”. The compound was classed as inactive in the experiment on CRL-7250 and in the experiment with HaCat. Moreover, the max response with HEK293 is -0.0067% and -3.71%; in the experiment on HaCat, -2.01%.

On to `CC1(C)NC(=O)N(c2ccc([N+](=O)[O-])c(C(F)(F)F)c2)C1=O`, for which the Potency result in the experiment with PC26, in the experiment on PC49, in the experiment on SC27B, in the experiment with TAB109, in the experiment with TAB113 and with TAB165 was “inactive” throughout. In addition, in the experiment with W2, the Potency entry is “inactive”. Moreover, the max response in the experiment on CRL-7250 is -12.3%; in the experiment on HEK293 it was -29%; with HaCat it was -0.412%. Also, the call in the experiment on HaCat was inactive.

As for `O=C(CS(=O)Cc1ccco1)NCC=CCOc1cc(CN2CCCCC2)ccn1` (stereo unspecified), the Potency result in the experiment with PC26, in the experiment with PC49, in the experiment on SC27B, in the experiment on TAB113, with TAB165 and in the experiment on W2 was “inactive” in each case. Moreover, the compound was classed as inactive in the experiment with CRL-7250. Besides, the figures for the max response in the experiment on HEK293 and in the experiment on HaCat were -11.3% and 0.787%, respectively.
